Screening results as filed in PubChem BioAssay.
Most compounds without a hit are left out; they make up all but 4% or so of the library.
Shn3 inh set2: reduction of Shn3 3'UTR firefly luciferase signal, primary screen, Schnurri-3 inhibitor project, cell-based, Clone20 osteoblasts, set 2 | Clone20 osteoblast Shn3 3'UTR firefly luciferase, 24 h | inhibition, % at 12.5 µM | 360,000 tested, 0.52% active | AID 588674, 2011;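 active means mean inhibition of at least 75% with every replicate also reaching 75%; inconclusive means mean inhibition at least 75% but some replicate below; inactive means mean inhibition below 75%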;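 further: 0% = median of neutral control wells and 100% = pilot-screen positive control compound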
Gli-Sufu block: Gli-Sufu pathway antagonists, primary screen, luciferase luminescence, Sufu-KO-LIGHT cells, uHTS; 340,000 tested, 0.74% active; Sufu-KO-LIGHT fibroblasts, Gli luciferase reporter luminescence; inhibition, % at 5 µM;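 active means inhibition above about 55%, limit read from the data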;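 further: 0% = DMSO-treated cells and 100% = wells with medium but no cells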
Beta apoptosis: inhibitors of cytokine-induced beta cell apoptosis, primary screen, luminescence; INS-1E cytokine-induced death, ATP luminescence, 48 h; percent of positive-control rescue, neutral wells zero; protection from apoptosis, % (concentration not given with the values); 300,000 tested, 0.8% active; AID 435005, 2010;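 active means Every replicate reaches about 75%, or at least half do and their mean reaches it too, limit read from the data; inconclusive means At least half of replicates reach the limit but their mean does not; inactive means Under half of replicates reach the limit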;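 further: 0% = cytokine-treated negative control wells and 100% = positive control rescue; higher means more ATP so stronger rescue from cytokine killing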
PAX8 reporter: inhibitors of PAX8-driven TPO luciferase reporter, primary screen, RMG-I cells, single concentration. 360,000 tested, 1.2% active. inhibition, % at 12.6 µM. SteadyGlo, 24 h;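 active means mean replicate inhibition at least 60% with every replicate also reaching 60%; inconclusive means only one of the two criteria is met; inactive means mean below 60% and not all replicates reaching 60%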;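 further: luciferase light reporting Pax8 driven TPO promoter activity; plate controls were median of neutral control wells for no effect and mitoxantrone controls for full effect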
Mdm2 MdmX PPI: inhibitors of human Mdm2-MdmX association, primary screen, cell-based, luminescence, split luciferase, SaOS-2, uHTS; Protein Mdm4 (Homo sapiens) + E3 ubiquitin-protein ligase Mdm2 (Homo sapiens), …; SaOS-2 split-luciferase Mdm2/MdmX complementation; inhibition, % at 8 µM; 330,000 tested, 3% active; AID 485346, 2010;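 active means inhibition of at least 50% at 8 µM in the primary screen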
Target sequence (O15151 whole entry, looked up): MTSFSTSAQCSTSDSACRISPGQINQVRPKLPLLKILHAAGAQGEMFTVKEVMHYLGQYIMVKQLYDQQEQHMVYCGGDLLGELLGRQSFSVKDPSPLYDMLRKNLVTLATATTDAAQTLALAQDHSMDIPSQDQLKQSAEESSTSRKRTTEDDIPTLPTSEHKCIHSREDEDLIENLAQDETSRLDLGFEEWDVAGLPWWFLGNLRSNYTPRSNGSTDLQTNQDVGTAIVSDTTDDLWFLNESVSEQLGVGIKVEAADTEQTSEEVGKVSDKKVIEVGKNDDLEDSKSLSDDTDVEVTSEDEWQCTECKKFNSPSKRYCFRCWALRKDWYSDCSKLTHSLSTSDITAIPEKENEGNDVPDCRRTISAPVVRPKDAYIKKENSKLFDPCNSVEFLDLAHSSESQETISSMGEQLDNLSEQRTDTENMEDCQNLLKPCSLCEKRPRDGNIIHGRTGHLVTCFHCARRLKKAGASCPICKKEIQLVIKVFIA
Target sequence (Q00987 whole entry, looked up): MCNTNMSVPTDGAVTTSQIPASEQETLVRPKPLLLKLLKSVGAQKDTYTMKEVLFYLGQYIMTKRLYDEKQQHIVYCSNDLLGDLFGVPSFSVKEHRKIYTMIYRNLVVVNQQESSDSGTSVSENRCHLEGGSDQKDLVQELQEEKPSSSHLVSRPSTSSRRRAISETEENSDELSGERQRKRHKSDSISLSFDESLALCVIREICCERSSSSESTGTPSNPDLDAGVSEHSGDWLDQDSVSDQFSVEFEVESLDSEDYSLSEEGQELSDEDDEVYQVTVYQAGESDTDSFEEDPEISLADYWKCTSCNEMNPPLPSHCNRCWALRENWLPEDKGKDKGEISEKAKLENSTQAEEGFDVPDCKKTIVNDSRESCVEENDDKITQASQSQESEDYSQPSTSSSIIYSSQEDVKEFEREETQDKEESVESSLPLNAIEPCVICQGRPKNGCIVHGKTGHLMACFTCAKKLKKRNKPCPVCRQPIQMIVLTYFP
CSC inhib: cancer stem cell viability inhibitors, primary screen, luminescence | cancer stem cell-like cells viability | 300,000 tested, 1.1% active | inhibition, % at 7.5 µM | AID 2717, 2010; in the data active means inhibition above about 75%; inconclusive means no clear call, values can overlap the other calls; tested in HMLE shEcad cells
Mdm2 MdmX conf: Mdm2-MdmX complex disruptors, retested hits, confirmation, luminescence, single concentration; shares compounds with Mdm2 MdmX PPI; Mdm2-MdmX binding, luminescent assay; inhibition, % at 8 µM; 10,000 tested, 55% active; in the data active means inhibition above about 40%
FLuc counter: full-length luciferase signal inhibition, confirmation, counter-screen for Mdm2/MdmX interaction inhibitor project, cell-based, single concentration, SaOS-2. shares compounds with Mdm2 MdmX PPI. SaOS-2 full-length luciferase counterscreen, luminescence. inhibition, % at 8 µM. 6,200 tested, 77% active. AID 504607, 2011;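 active means mean inhibition at 8 µM reaching about 37%, which flags the compound as non-specific, limit read from the data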;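 further: p53-null SaOS-2 cells with luciferase driven by a doxycycline-inducible promoter; compound on cells about two nights before reading with doxycycline added after day one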
Numbers without * were called inactive; ? = inconclusive; / = no result shown.

SMILES | Shn3 inh set2 | Gli-Sufu block | Beta apoptosis | PAX8 reporter | Mdm2 MdmX PPI | CSC inhib | Mdm2 MdmX conf | FLuc counter
Fc1c(F)c(F)c(/C=N/NC(=S)Nc2cccnc2)c(F)c1F | 6 | 11 | 33 | 28 | 51* | 12 | 34 | 74*
O=C(Cc1ccccn1)NCC[C@@H]1CC[C@H](NS(=O)(=O)c2ccc(Cl)cc2)[C@@H](CO)O1 | / | / | / | 1 | / | / | / | /
COc1ccc(Cn2c3ccc(OC)cc3c3nc4ccccc4nc32)cc1 | -12 | 7 | -2 | 4 | 51* | ? | 24 | /
C[C@H]1CN([C@@H](C)CO)C(=O)c2cc(-c3ccccc3)cnc2O[C@H]1CN(C)C(=O)c1ccccc1F | / | / | / | -8 | / | / | / | /
COc1cccc(C#Cc2ccc([C@@H]3[C@@H](C#N)N(C(=O)C4CCC4)[C@H]3CO)cc2)c1 | / | / | / | 24 | / | / | / | /
CC(=O)/C(=N\Nc1ccccc1)Sc1cccc2cccnc12 | 5 | 3 | -2 | / | -10 | -4 | / | /
COC(=O)c1cccc(Nc2nc(-c3cccnc3)nc3ccccc23)c1 | 15 | 5 | 28 | 18 | 70* | 31 | 43* | 72*
C=CCOc1c(Cl)cc(CNc2ccc(C)c(Cl)c2)cc1OC | / | / | 47 | / | 76* | 54 | 77* | 97*
CCN1CCN(CCCN(Cc2ccco2)C(=S)Nc2ccc(Cl)cc2)CC1 | 13 | 8 | -5 | 6 | 2 | 26 | / | /
Oc1c(Cl)cc(CN2CCOCC2)c2cccnc12 | 90* | 24 | 29 | 103* | 78* | / | 84* | 42*
O=C(C[C@@H]1CC[C@H]2[C@@H](COC[C@@H](O)CN2Cc2ccc(Oc3ccccc3)cc2)O1)N1CCOCC1 | / | / | / | 9 | / | / | / | /
O=C(C[C@H]1C[C@H]2c3cc(NC(=O)NC4CCCC4)ccc3O[C@H]2[C@H](CO)O1)NCc1ccc2c(c1)OCO2 | / | / | / | -11 | / | / | / | /
COc1cccc(/C=N/NC(=O)C[n+]2ccccc2)c1O | -20 | -9 | -3 | 13 | 3 | -9 | / | /
O=C(C[C@@H]1C[C@H]2c3cc(NC(=O)C4CCC4)ccc3O[C@H]2[C@@H](CO)O1)NC1CCCC1 | / | / | / | -7 | / | / | / | /
CC1CC(=O)c2c(cc3c(-c4c(O)cc(O)c5c(O)c6c(cc45)OC(C)CC6=O)c(O)cc(O)c3c2O)O1 (stereo not drawn) | 76 | 23 | 98* | / | 100* | -1 | 93* | 5
O=C(Cc1ccc(Cl)cc1)Nc1ccc(-c2nnc(-c3ccco3)o2)cc1 | 12 | 32 | 6 | -13 | 54* | -3 | 10 | /
CC(C)(C)[S@](=O)N1Cc2cc(C(=O)NCc3ccncc3)nc(-c3cccc(-c4ccc(C#N)cc4)c3)c2[C@@H]1CCO | / | / | / | -8 | / | / | / | /
CCN(CC)c1ccc2cc(/C(N)=N/NC(=O)c3cccs3)c(=O)oc2c1 | / | / | 5 | / | 85* | 6 | 71* | 84*
Cn1ncc(Cl)c1C(=O)Nc1cccc(Cl)c1 | 9 | -14 | -4 | / | 26 | -2 | / | /
CC(=O)c1c(C)[nH]c(C(=O)CSc2nnc(-c3cccs3)n2Cc2ccccc2)c1C | 29 | -5 | 1 | / | 18 | 4 | / | /
O=C1C(=O)c2ccccc2C(O)=C1C1CCC(c2ccc(Cl)cc2)CC1 (stereo not drawn) | -12 | -2 | 12 | -9 | 90* | 45 | 27 | /
O=C(CCl)N(c1ccccc1)C1CCCCC1 | 97* | 5 | 107* | 103* | 94* | -16 | 100* | 52*
N#CC(C#N)=C(Nc1ccc(F)cc1)SCc1cccc(F)c1 | 46 | 32 | 102* | 77* | 90* | 58 | 92* | 23
Cn1c(-c2ccccc2)cc2onc(-c3ccccc3)c2c1=O | 39 | -25 | 10 | 14 | 62* | 6 | 38 | 113*
CCCC(=O)Nc1ccc2c(c1)C(=O)N(C)C[C@H](OC)[C@H](C)CN(C(=O)CC1CC1)[C@H](C)CO2 | / | / | / | -10 | / | / | / | /
SMILES | Shn3 inh set2 | Gli-Sufu block | Beta apoptosis | PAX8 reporter | Mdm2 MdmX PPI | CSC inhib | Mdm2 MdmX conf | FLuc counter
COc1cccc(CNCCO)c1OCc1ccc(Cl)cc1 | -9 | 6 | 0 | 21 | 33 | / | / | /
CC1c2cc3c(cc2CCN1CC(=O)Nc1ccccc1)OCCCO3 (stereo not drawn) | 51 | 40 | 2 | / | -4 | -9 | / | /
COc1ccc(/C=C/c2cc[n+](C(=O)Cc3ccccc3)cc2)cc1 | 10 | 13 | 3 | 20 | 63* | 8 | 52* | 45*
O=C(COc1nc2ccccc2nc1N1CCOCC1)NC1CCCCC1 | -40 | -5 | -2 | -15 | 0 | -6 | / | /
CC(=O)Oc1c(C)cc(Cl)cc1C(=O)Nc1ccc([N+](=O)[O-])cc1Cl | 78 | 73* | 106* | 42 | 99* | 120* | 81* | 28
Cc1ccc(C(C)NC(=O)c2cc3cc(Br)ccc3oc2=N)cc1 (stereo not drawn) | -13 | 3 | -6 | -8 | 51* | 21 | 35 | /
CN1CCN(C(c2ccccc2)c2ccc(Cl)cc2)CC1 (stereo not drawn) | 12 | 13 | 6 | 0 | 36 | 0 | / | /
Cc1ccc(NC(=O)C[C@H]2CC[C@H]3[C@@H](COc4ccc(NC(=O)C(C)C)cc4C(=O)N3C)O2)cc1 | / | / | / | 0 | / | / | / | /
O=[N+]([O-])c1ccccc1C1Nc2cccc3cccc(c23)N1 | -5 | 20 | 7 | 22 | 93* | 12 | 42* | 27
N#Cc1cc(-c2ccccc2)nc(NN)n1 | -18 | 4 | 2 | 1 | 45 | -8 | / | /
COc1ccc(Nc2nc(-c3ccccc3)nc3ccccc23)cc1S(=O)(=O)N1CCOCC1 | / | 9 | 22 | 65* | 79* | 54 | 77* | 63*
O=c1cc(-c2ccccc2)[nH]n1-c1nc2ccccc2[nH]1 | 12 | 28 | 34 | / | 95* | 112* | 25 | /
COc1ccccc1CN1[C@H](C(=O)NCCc2ccncc2)[C@@H](CO)[C@@H]2Cn3c(cccc3=O)[C@@H]21 | / | / | / | -8 | / | / | / | /
Cc1cccc(NS(=O)(=O)c2ccc(-c3cnc(C4CC4)o3)cc2)c1C | 29 | 44 | / | 75* | 85* | / | 66* | 76*
Cn1c(=O)c2c(SCC(=O)NCCc3ccccc3)nc(C3CC3)nc2n(C)c1=O | / | -1 | 0 | / | 5 | -22 | / | /
N#Cc1ccc(C2=NC(C(F)(F)F)(C(F)(F)F)c3c(n(Cc4ccco4)c(=O)[nH]c3=O)N2)cc1 | -38 | 3 | 16 | / | 1 | 39 | / | /
